The structures appear in SMILES notation. This is part of a sample that, as a whole, favours compounds with a hit. Of some 83,000 tested, about 20% had one in any assay.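 Single-dose data. Exposure time 48 hours. Values below 10 considered active.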 Values without a mark were called inactive. Calls of active or inactive are those of the source.

This experiment deals with HS 578T breast. The experiment in a line: NCI-60 one-dose screen, 48 h (100 = growth as untreated, 0 = no growth, -100 = all killed). As to conditions: 10 µM unless noted.
With `CC(=O)OC[C@]12CC[C@@H]([C@@H](C)c3nnc(-c4ccncc4)o3)[C@@H]1[C@H]1CC[C@@H]3[C@@]4(C)CC[C@H](OC(C)=O)C(C)(C)[C@@H]4CC[C@@]3(C)[C@]1(C)CC2`, the growth is 92.1%.
Under `CCN(CC)c1ccc(/C=N/NC(=O)Cc2ccc(Nc3ccnc(C(F)(F)F)c3)cc2)c(O)c1` stands 37.7%; under `Cc1cc2c(cc1C)N(C(=O)CCl)CC(=O)N2`, 72.9%.
As for `C#CC#CC#CC#CC#CC#CC#CC#CC[C@@H]1OC[C@@H](COC(=O)O[C@@H](C(=O)O[C@H]2C[C@@]3(O)[C@@H](OC(=O)c4ccccc4)[C@@H]4[C@]5(OC(C)=O)CO[C@@H]5C[C@H](O)[C@@]4(C)C(=O)[C@H](OC(C)=O)C(=C2C)C3(C)C)[C@@H](NC(=O)c2ccccc2)c2ccccc2)O1`, the growth was 94.1%.
Under `CCN1C(=O)N(CC)C2C1NN=c1s/c(=C\c3cnc(C)n3C)c(=O)n12` (stereo not given) stands -1.81% (active); under `C/C=C(\C)C(=O)N[C@H]1C(O)C[C@]2(C)C3CC[C@@]4(C)C(CC[C@@H]4C(C)N(C)C)C3CCC2C1O` (stereo not given in full), 71.5%; under `C#Cc1cccc(Nc2nc(C)nc3cc(NC(=O)CCl)ccc23)c1`, -11.6% (active).
With `CSc1nn2c(-c3ccc4ccccc4c3)ccnc2c1C#N` the figure was 33.6%; with `CCN(CC)CCCOc1ccc2ncnc(Nc3ccc(Oc4cccc(C(F)(F)F)c4)c(Cl)c3)c2c1`, -32.8% (active); with `O=C1/C(=C\c2ccccn2)c2ccccc2N1c1c(Cl)cccc1Cl`, 22.9%.

(Values after PubChem BioAssay (NCI).)
